Compound activity as filed in PubChem BioAssay.
A selection: hits, their analogues and other compounds. The true share with any hit is near 7.5%.
SMN2 splice up = qHTS Assay for Enhancers of SMN2 Splice Variant Expression; HEK293 SMN2-luciferase splicing reporter, luminescence, 30-36 h; Potency, µM (top dose mostly 46.1 µM), for the others: at the highest dose activity change, positive = activation, hits mostly activators; hit rate 2.8% among 210,000; AID 1458, 2008; also: % of control where 0% means no effect; nearly all actives have a fitted effect of over 55% in size
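qHTS luciferase splicing reporter: luminescence rises when SMN2 exon 7 is included in transfected HEK293 cells. Compound exposure lasted 30-36 h at 37C, with 4.5 mM final sodium butyrate as control, followed by a ONE-Glo read.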
ELG1 genotox = qHTS screen for small molecules that induce genotoxicity in human embryonic kidney (HEK293T) cells expressing luciferase-tagged ELG1; HEK293T ELG1-luciferase reporter, luminescence, 16 h; hit rate 1.3% among 330,000; Potency, µM (doses to about 46 µM), for inactives: at the top dose activity change, positive = activation, actives largely listed as activators; also: % of control where 0% means no effect; nearly all actives have a fitted effect of over 60% in size
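Luminescence read-out: rising ELG1-luciferase signal, reflecting elevated ELG1 protein under genetic stress, flags genotoxic compounds. Cells were treated for 16 hr at 37 °C before ONE-Glo detection.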
FLuc modulator = qHTS profiling assay for firefly luciferase inhibitor/activator using purifed enzyme and Km concentrations of substrates (counterscreen for miR-21 project) | Luciferin 4-monooxygenase (Photinus pyralis), P08659 | purified FLuc, Km substrates, luminescence inhibition | Potency, µM (doses to about 57.5 µM), for the others: top-dose activity change, negative = inhibition, usual class: inhibitors | hit rate 6.9% among 360,000 | AID 588342, 2011;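 also: plate controls were vehicle for no effect and reference inhibitor for full effect; nearly all actives have a fitted effect of over 55% in size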
Target sequence (P08659 whole entry, looked up): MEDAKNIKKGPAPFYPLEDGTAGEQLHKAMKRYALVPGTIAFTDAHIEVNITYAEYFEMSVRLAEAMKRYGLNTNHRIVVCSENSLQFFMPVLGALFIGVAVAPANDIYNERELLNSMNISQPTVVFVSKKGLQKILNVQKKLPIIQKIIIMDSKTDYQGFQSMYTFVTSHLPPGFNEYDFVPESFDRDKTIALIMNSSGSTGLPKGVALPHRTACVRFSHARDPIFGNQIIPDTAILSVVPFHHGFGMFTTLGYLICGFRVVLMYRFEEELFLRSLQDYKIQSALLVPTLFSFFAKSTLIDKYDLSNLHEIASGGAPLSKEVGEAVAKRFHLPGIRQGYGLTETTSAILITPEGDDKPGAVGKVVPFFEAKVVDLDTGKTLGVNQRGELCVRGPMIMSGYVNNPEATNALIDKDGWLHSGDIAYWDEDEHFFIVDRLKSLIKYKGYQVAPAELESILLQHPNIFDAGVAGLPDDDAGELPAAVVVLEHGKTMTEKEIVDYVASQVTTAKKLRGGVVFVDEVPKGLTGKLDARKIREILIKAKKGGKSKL
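Biochemical qHTS of compounds, final roughly 60 µM downward over six points, against 10 nM purified firefly luciferase using Km concentrations of substrates (10 uM D-luciferin, 10 uM ATP) in Tris acetate pH 7.5 buffer; luminescence output.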
NPC1 prom act = qHTS Assay for NPC1 Promoter Activators | Huh7 NPC1 promoter luciferase reporter, 24 h | hit rate 2.4% among 320,000 | Potency, µM (titrated, usually from 9.22 µM), without a hit: at the top dose activation, most hits filed as activators | AID 485313, 2010; also: % of control where 0% means no effect; nearly all actives have a fitted effect of over 60% in size
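In 1536-well qHTS, Huh7 cells harboring an NPC1 promoter–luciferase construct received compound for 24 h; activation was quantified by luminescence following luciferase reagent addition.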
Rab9 promoter act = qHTS Assay for Rab9 Promoter Activators | Potency, µM (highest dose often 9.22 µM), without a hit: top-dose activation, negative = inhibition, usual class: activators | Huh7 Rab9 promoter-luciferase reporter, luminescence, 24 h | hit rate 2.8% among 320,000 | AID 485297, 2010; also: % of control where 0% means no effect; nearly all actives have a fitted effect of over 60% in size
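Steps: seed 1500 Huh7 Rab9-luc cells per well, rest 2 h at 37 °C; add compound in DMSO; incubate 24 h; add luciferase reagent, 10 min ambient; read luminescence.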
Active calls of the source: *; ? = inconclusive; / = no result shown; [ ] = dose if it differs, or a comment. Calls follow the shape of the dose curve; as a rule, active = well fitted curve in the direction sought with a large enough effect; inconclusive = small, poorly fitted or top-dose-only effect, or another doubt; inactive = no such curve, though single readings can be large; an effect the other way counts as inactive or inconclusive. Potency is read from the fitted curve at half-maximal effect.

SMILES	SMN2 splice up	ELG1 genotox	FLuc modulator	NPC1 prom act	Rab9 promoter act
Cc1cc(C(=O)CN2C(=O)c3ccccc3S2(=O)=O)c(C)n1CC1CCCO1 (configuration not stated)	-68.0%	-17.6%	7.57µM*	-47.9%	-42.1%
COc1ccc(-c2nc(NC(=O)c3[nH]c(C)c(C(C)=O)c3C)sc2C)cc1	6.6%	-7.8%	?	-3.6%	3.8%
O=C(NC(=S)N(CC1CCC1)CC1CCCO1)c1cccc([N+](=O)[O-])c1 (configuration not stated)	/	-7.9%	2.2%	-0.5%	-14.1%
Cc1ccc(S(=O)(=O)c2n[nH]n3c2nc(=O)c2ccccc23)cc1	-4.7%	-3.4%	-6.4%	0.5%	-0.5%
c1ccc(-c2cc(-c3nnc4n3N=C(c3ccc5ccccc5c3)CS4)[nH]n2)cc1	11.2µM*	?	?	1.6%	-0.3%
C/C(=N\NC(=O)c1ccc(Br)cc1)c1cccc(NC(=O)c2cccnc2)c1	?	0.4%	12µM*	14.7%	21.3%
CC(=O)N1c2ccc(S(=O)(=O)NCCC(=O)Nc3ccc(C)cc3Br)cc2CC1C (configuration not stated)	/	/	2.3%	/	/
O=C(Oc1ccc(Br)cc1)c1cncc(Br)c1	-20.0%	2.0%	4.78µM*	0.2%	-2.2%
CC(/C=N/NC(=O)c1nnn(-c2nonc2N)c1C(C)C)=C\c1ccccc1	/	2.7%	1.51µM*	?	?
Cc1cccc(C(=O)NCCc2ccccc2)c1	/	4.61µM*	10.7µM*	1.41µM*	1.26µM*
COc1ccc(CNC(=O)CSc2ccc(Br)cc2)cc1OC	-31.0%	-3.3%	-1.2%	1.7%	-2.7%
O=C(NNC(=O)c1ccc(Cl)cc1Cl)c1csc(-c2cccnc2)n1	/	2.7%	5.36µM*	24.7%	16.8%
CCc1ccc(NC(=O)c2ccc3ncsc3c2)cc1	8.91µM*	?	2.69µM*	1.41µM*	3.55µM*
CC(=O)Nc1ccc(S(=O)(=O)N2CCN(C(=O)c3ncoc3-c3ccc(F)cc3)CC2)cc1	/	-5.7%	1.0%	0.6%	0.2%
Cc1cccc2nc(CSc3nc4ccccc4[nH]3)cn12	1.9%	4.9%	?	-0.8%	20.0%
Cc1ccccc1NC(=O)CSc1nc2ccccc2o1	7.2%	4.11µM*	3.1%	?	?
c1ccc(-c2csc(-c3cccnc3)n2)cc1	/	14.0%	19µM*	17.0%	?
CCc1ccc2ncc3c(-c4ccc(F)cc4)nn(CC(=O)NCc4ccccc4)c3c2c1	/	/	3.7%	/	/
Cc1cc(C)n(-c2nc3ccccc3nc2Nc2ccc(N(C)C)cc2)n1	1.1%	/	5.5%	/	/
Cc1nn(CC(=O)c2ccccc2Cl)c(C)c1[N+](=O)[O-]	?	14.6µM*	10.7µM*	?	3.98µM*
C/C(=C\C(=O)c1ccc(C)cc1)Nc1cccc(O)c1	?	?	0.849µM*	2.82µM*	0.631µM*
CCOC(=O)Cc1csc(NC(=O)c2ccc(Cl)s2)n1	/	13.2%	?	-11.0%	1.2%
COc1cccc(C(=O)Nc2ccc(NC(=O)c3ccc(C(C)(C)C)cc3)cc2)c1	-13.9%	/	1.3%	/	/
COc1ccc(C)cc1NC(=O)c1oc2ccc(S(=O)(=O)N3CCC4(CC3)OCCO4)cc2c1C	/	/	2.6%	/	/
COc1ccc(Cc2nnc(NS(=O)(=O)c3ccc([N+](=O)[O-])cc3)s2)cc1	/	-3.1%	-7.0%	-5.5%	0.0%
SMILES	SMN2 splice up	ELG1 genotox	FLuc modulator	NPC1 prom act	Rab9 promoter act
Cc1ccc(C)c2nc3sc(C(=O)O)cc3cc12	-18.4%	3.0%	23.9µM*	-6.3%	-1.3%
C#C[C@]1(O)CCC2C3CCC4=Cc5oncc5C[C@@]4(C)C3CC[C@@]21C (some centres not stated)	-12.3%	/	/	/	/
CC(C)Cc1cc(C(=O)Nc2ccc(F)cc2F)no1	-3.0%	16.4µM*	10.7µM*	12.3%	14.5%
CC1Cc2ccccc2N1C(=O)CCS(=O)(=O)c1ccc2c(c1)NC(=O)CS2 (configuration not stated)	/	-5.2%	-2.3%	-4.1%	0.6%
Cc1nn(-c2ccc(N3CCCCC3)nn2)c(C)c1CCC(=O)Nc1cccc(F)c1	/	?	4.78µM*	2.82µM*	3.98µM*
O=C(Nc1nnc(-c2cccs2)o1)c1cc(-c2ccccc2)nc2ccccc12	-92.1%	-8.2%	19µM*	-3.4%	-2.4%
Clc1ccc(-n2cc(COCc3ccccc3)nn2)cc1	12.6µM*	?	1.9µM*	0.891µM*	0.891µM*
CC(C)(C)c1cc(N2CCOCC2)n2ncc(-c3ccc(Cl)cc3)c2n1	/	1.3%	?	-3.8%	11.7%
O=C(CCc1ccccc1)N(Cc1cccnc1)c1nc2ccc(F)cc2s1	/	/	-4.0%	/	/
COc1ccc(Cn2c(SCC#N)nc3ccc(N4CCOCC4)cc3c2=O)cc1	?	?	?	3.55µM*	3.55µM*
O=C(N/N=C/c1sc2ccccc2c1O)c1cccc2ccccc12	-91.6%	11.3%	16.9µM*	-21.2%	-13.3%
O=C(CCNC(=O)c1ccccc1Cl)Nc1nc(-c2ccccc2Cl)cs1	2.6%	13.6%	16.9µM*	8.0%	1.3%
Cc1ccc2nc3sc(C(=O)N4CCOCC4)c(N)c3cc2c1	-72.6%	?	0.12µM*	0.251µM*	0.112µM*
Cc1cc(=O)oc2ccc(OCC(=O)NCc3ccco3)cc12	6.4%	-0.7%	0.8%	0.0%	0.7%
Cc1nn(-c2ccc(F)cc2)c(Cl)c1/C=N/NC(=O)c1ccc(O)cc1	8.8%	-3.4%	19µM*	1.7%	-0.2%
CC(C)Cc1nnc(NC(=O)c2ccc(N3CCCC3=O)cc2)s1	/	0.0%	-7.7%	0.4%	-3.7%
O=C(c1ccc(Cl)cc1)N1CCN(C(=O)c2ccco2)CC1	-6.2%	1.7%	-6.0%	-4.9%	-2.9%
CO/N=C(/C(=O)N[C@@H]1C(=O)N2C(C(=O)O)=CCS[C@H]12)c1cnc(N)s1	/	-3.0%	-5.7%	-2.6%	2.1%
S=C(Nc1cccc2ccccc12)NC1CCCCC1	?	?	19µM*	18.6%	?
CCNC(=O)/C(=C/c1ccco1)NC(=O)/C=C/c1ccccc1	14.2%	-4.3%	1.0%	-5.4%	4.5%
CC(C)(C)c1cc(NCCCn2ccnc2)n2ncc(-c3ccccc3)c2n1	/	?	5.36µM*	2µM*	2.24µM*
CCOc1ccc(/C=N/Nc2ccccn2)cc1OC	14.1µM*	20.6µM*	5.36µM*	?	2.82µM*
CCOC(=O)CN(C(=O)CNC(=O)c1cccs1)C(C(=O)NC1CCCC1)c1ccncc1 (configuration not stated)	-7.6%	-1.6%	-0.1%	1.2%	0.9%
COc1ccc(NC(=O)c2ccc(OCC3CCCO3)cc2)cc1OC (configuration not stated)	/	10.3%	15.1µM*	-0.7%	17.0%
CCOc1ccc(OCCC(=O)OCC(=O)Nc2ccc(C)c(S(=O)(=O)N3CCCCC3)c2)cc1	/	0.4%	10.7µM*	-0.7%	-1.1%
CC(C)N(CCNC(=O)c1ccc(OCC2CCCO2)cc1)C(C)C (configuration not stated)	/	-0.4%	-1.3%	-1.7%	-1.3%
Cc1cc(N2CCC(C)CC2)n2ncc(-c3ccccc3)c2n1	-38.3%	0.411µM*	0.757µM*	0.355µM*	0.316µM*
O=C(Cc1ccc(Cl)cc1)Nc1ccc(NC(=O)c2ccccc2)cc1	0.6%[1.84 µM]	6.8%	2.6%	-0.7%	3.4%
COc1ccccc1-c1c(C)nn2c(-c3ccccc3)cc(C)nc12	/	-6.6%	?	-2.8%	-3.4%
O=C(Nc1ccccc1)c1cnc2ccccc2n1	?	?	12µM*	18.5%	6.7%
